Bioassay records deposited in PubChem by National Center for Advancing Translational Sciences (NCATS).
HCV inh – HCV inhibition; Huh7.5.1 HCVcc-Cre infection, luciferase reporter, 44 h; Potency, µM (titrated, usually from 41.8 µM), hits mostly inhibitors; 340,000 compounds, 3.4% hits; active means well fitted inhibition curve with a large enough effect; inconclusive means small, poorly fitted or top-dose-only effect, or another doubt; inactive means no such curve, though single readings can be large or run the other way
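After 44 h co-culture of compound, cells and HCVcc-Cre (~0.5 moi), substrate is added for 15 min at room temperature and luciferase measured over 15 sec. Cells were seeded at 1,000/well and pre-cultured 4 h.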
HCMV inh – human cytomegalovirus inhibition. HFF cells, HCMV-luciferase reporter, 72 h; hits give low values. activity change, negative = inhibition, % at 57.5 µM. 410,000 compounds, 4.5% hits. AID 1259415; in the data active means activity change below about -60%; inconclusive means no clear call, values can overlap the other calls; inactive means above about -39%
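HFF cells seeded 16 h at 37C, treated with compounds, infected with luciferase-reporter HCMV at MOI 1 PFU/cell; luciferase read at 72 h post infection, normalized to buffer-only and Salinomycin controls.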
FMDV antiviral – blocks foot and mouth disease virus | FMDV antiviral cell-based qHTS | Potency, µM (highest dose often 57.9 µM), actives largely listed as inhibitors | 410,000 compounds, 1.2% hits | AID 1159524; calls by dose curve; tested in HEK293T cells; further: read-out not given here; nearly all actives have a fitted effect of over 45% in size
LASV entry inh – blocks Lassa virus binding to or entry into cells; Lassa virus pseudotype entry inhibition, cell reporter; Potency, µM (top dose mostly 37.9 µM), most hits filed as inhibitors; 300,000 compounds, 1.2% hits; AID 540256; calls by dose curve; tested in HEK293 cells; further: nearly all actives have a fitted effect of over 50% in size
MARV entry inh – inhibitors of Marburg virus binding or cell entry | Potency, µM (series often up to 37.8 µM), most hits filed as inhibitors | Marburg virus pseudotyped entry inhibition, cell reporter | 300,000 compounds, 1.8% hits; calls by dose curve; tested in HEK293 cells
Each line names hits and unclear results; the compound was inactive in the other large screens. This is a sample that favours compounds with a hit; in the whole collection about 7.9% have one here.

COc1ccc(NC(=O)c2oc3ccc(S(=O)(=O)N(C)C4CCCCC4)cc3c2C)cc1	HCMV inh -72, FMDV antiviral inconclusive, LASV entry inh inconclusive (no result: HCV inh, MARV entry inh)
CC(=O)c1ccccc1N(C(=O)c1ccco1)C(C(=O)NC1CCCC1)c1ccc(N2CCOCC2)cc1 (stereo unspecified)	none
COc1ccc(C2(c3ccc(OC)cc3)NC(=O)N(CC(=O)N(C)C)C2=O)cc1	none
COC(=O)C(C)N1C(=O)S/C(=C/c2cc(C)n(C(C)C)c2C)C1=O (stereo unspecified)	HCV inh 10µM, MARV entry inh inconclusive
COc1ccc(Nc2c3c(nc4ccccc24)CCC3)c(OC)c1	HCV inh inconclusive, HCMV inh inconclusive, LASV entry inh inconclusive, MARV entry inh inconclusive
COC(=O)c1cccc(-c2cc(Cl)c3c(c2)CC(CNC(=O)c2cccnc2)O3)c1 (stereo unspecified)	none (no result: HCV inh, HCMV inh, LASV entry inh, MARV entry inh)
COc1ccc(-n2ccnc2SCC(=O)Nc2ccc(F)cc2F)cc1	HCMV inh -91.2 (no result: HCV inh, MARV entry inh)
O=C(Nc1ccc(N2CCN(C(=O)c3ccccc3)CC2)cc1)c1ccc([N+](=O)[O-])o1	HCV inh inconclusive, HCMV inh -101, FMDV antiviral inconclusive (no result: LASV entry inh, MARV entry inh)
CC(NC(=S)NCCc1ccccc1)C(c1cccs1)N1CCN(Cc2ccccc2)CC1 (stereo unspecified)	HCV inh 7.9µM, HCMV inh -81, FMDV antiviral inconclusive, LASV entry inh inconclusive, MARV entry inh inconclusive
CCN(CC)c1ccc(/C=N/NC(=O)c2cc(C)nc3ccccc23)cc1	FMDV antiviral inconclusive, LASV entry inh inconclusive, MARV entry inh inconclusive
O=C(Nc1nccs1)c1cc(S(=O)(=O)N2CCCCC2)ccc1Cl	FMDV antiviral inconclusive, MARV entry inh inconclusive
CCn1nc(C)c(NC(=O)/C=C/c2ccc(OC)c(COc3ccc(Cl)cc3Br)c2)c1C	HCV inh inconclusive, HCMV inh -64, LASV entry inh inconclusive, MARV entry inh inconclusive
O=C(NCCCN1CCOCC1)c1ccc(Cl)c(S(=O)(=O)N2CCCCCC2)c1	HCV inh inconclusive, HCMV inh -81, MARV entry inh inconclusive
CCCCCCN1C[C@@H](n2cc(C3CC3)nn2)[C@H](O)C[C@H]1c1ccccc1	none (no result: HCV inh, HCMV inh, FMDV antiviral, MARV entry inh)
CCOC(=O)N1CCN(Cc2nc3cc(NC(C)=O)ccc3n2C(C)C)CC1	MARV entry inh inconclusive (no result: HCV inh)
Cc1ccc(C(NC(=O)N2CCOCC2)=C(Cl)Cl)cc1F	HCV inh 10µM, HCMV inh -69, MARV entry inh inconclusive (no result: FMDV antiviral)
Cc1nnc(SCC(=O)NN2C(=O)NC3(CCCCC3)C2=O)s1	HCMV inh -61.8, MARV entry inh inconclusive
O=C(Nc1nnc(-c2ccc(F)cc2)s1)Nc1ccccc1F	none (no result: LASV entry inh, MARV entry inh)
CCn1c(=O)cc(OCC(=O)N2CCCCCC2)c2ccccc21	none
CSc1ncccc1C(=O)NCCN1Cc2ccccc2OC(c2ccccc2F)C1 (stereo unspecified)	none (no result: HCV inh, HCMV inh, LASV entry inh, MARV entry inh)
Cc1[nH]n(-c2ccccc2)c(=O)c1N=Nc1ccccc1C(=O)O	none (no result: LASV entry inh, MARV entry inh)
Cc1ccccc1N1CCN(S(=O)(=O)c2nnc(NC(=O)c3ccc(C(C)C)cc3)s2)CC1	FMDV antiviral inconclusive (no result: HCV inh, MARV entry inh)
Cc1ccc(OCC(=O)NCC2(N(C)C)CCCCC2)cc1C	none (no result: HCV inh)
CSCCC(NC(=O)c1ccccc1Br)C(=O)NNC(=O)c1cc(C)oc1C (stereo unspecified)	HCMV inh -63 (no result: LASV entry inh, MARV entry inh)
CCCOc1ccc(Cc2c(Cl)nc(SC)nc2OC)cc1	none
COc1cc(/C=C/c2nc(-c3ccccc3O)n[nH]2)cc(OC)c1OC	HCV inh 11.2µM, FMDV antiviral inconclusive, LASV entry inh inconclusive, MARV entry inh inconclusive
COc1ccc2c(c1)sc1nc(-c3ccccc3)cn12	HCV inh inconclusive, HCMV inh -97.9, FMDV antiviral 7.94µM, LASV entry inh 0.501µM, MARV entry inh 0.708µM
S=c1[nH]nc(Cc2ccccc2)n1Cc1ccco1	HCMV inh -109
Cc1cc2nc(CN(Cc3ccccc3)Cc3nc4cc(C)c(C)cc4[nH]3)[nH]c2cc1C	none (no result: HCV inh, FMDV antiviral, LASV entry inh, MARV entry inh)
Cc1ccc(NC(=O)c2ccc(OC(F)F)cc2)cc1S(=O)(=O)N(C)C	HCV inh 7.9µM, HCMV inh -95, FMDV antiviral inconclusive, MARV entry inh inconclusive
Clc1cccc(CN2CCc3c([nH]c4ccccc34)C2)c1Cl	HCV inh inconclusive, HCMV inh -91, FMDV antiviral inconclusive (no result: LASV entry inh, MARV entry inh)
Cc1scc(C(=O)NNC(=S)NC(C)c2ccccc2)c1C (stereo unspecified)	HCMV inh -78
COc1ccc2cc3cc(C(=O)NCCN4CCN(c5ccccc5F)CC4)oc3nc2c1	HCV inh inconclusive, FMDV antiviral 17.8µM, LASV entry inh inconclusive, MARV entry inh 12.6µM
Cc1cc(Br)ccc1NC(=O)COc1cc(=O)n(C)c2ccccc12	none (no result: HCV inh)
Cc1ccccc1C(=O)N1CCN(c2ccc([N+](=O)[O-])c(NCc3ccco3)c2)CC1	HCV inh 13µM, MARV entry inh inconclusive
CCn1c(/C=C/c2ccc(O)cc2)nc2ccccc2c1=O	HCV inh inconclusive, LASV entry inh inconclusive, MARV entry inh inconclusive
Cc1ccc(S(=O)(=O)N(CC(=O)N/N=C/c2ccco2)c2cc(Cl)cc(Cl)c2)cc1	HCMV inh inconclusive, LASV entry inh inconclusive, MARV entry inh 15.8µM
C[n+]1cn(CC(O)COCc2ccccc2)c2ccccc21 (stereo unspecified)	none
CC(=O)c1ccc(NC(=O)C(C)Oc2ccc(N(C)S(=O)(=O)c3ccc(C)cc3)cc2)cc1 (stereo unspecified)	HCV inh 13µM (no result: LASV entry inh, MARV entry inh)
CC(C)Oc1ccc(S(=O)(=O)N2CCOCC2)cc1NC(=O)Cc1cccs1	none
COc1cccc(-c2nc(N3CCNCC3)c3ccccc3n2)c1	none (no result: HCV inh, HCMV inh, LASV entry inh, MARV entry inh)
Cn1c(CN2CCCC2)nc2cc(NC(=O)COc3ccc(Cl)cc3)ccc21	HCV inh inconclusive, MARV entry inh inconclusive (no result: FMDV antiviral)
CSc1nnc(-c2ccc(S(=O)(=O)N3CCOCC3)cc2)n1C	none
O=S(=O)(c1ccc(Oc2ccc(S(=O)(=O)N3CCOCC3)cc2)cc1)N1CCOCC1	HCV inh inconclusive, HCMV inh -66, FMDV antiviral inconclusive
CCn1c(CNc2ccc(Cl)cc2)nnc1SCCN1CCCCC1	HCV inh inconclusive, HCMV inh -106
COc1cc(Cl)c(C)cc1NC(=O)c1cc2c(=O)oc3ccccc3c2s1	none (no result: HCV inh)
COC(=O)[C@]1(C)CC[C@@]2(C)CC[C@@]3(C)C4=CCc5c(cc(O)c(O)c5C)[C@]4(C)CC[C@@]3(C)C2C1 (stereo partly specified)	FMDV antiviral 20µM (no result: HCV inh, HCMV inh, LASV entry inh, MARV entry inh)
Cc1cc(C)c(S(=O)(=O)N2CCCOC2CNC(=O)C(=O)NCc2cccs2)c(C)c1 (stereo unspecified)	LASV entry inh inconclusive
CC(C)C[C@H]1CNC(=S)N1CC1CCCN1C[C@H](Cc1ccccc1)N1C[C@H](Cc2ccc(O)cc2)N(CC2CCCCCC2)C1=S (stereo partly specified)	HCV inh 6.31µM, HCMV inh -100.8, FMDV antiviral inconclusive (no result: LASV entry inh, MARV entry inh)
O=C(/C=C/c1ccccc1)NC(NC(=S)Nc1cccc(Cl)c1)C(Cl)(Cl)Cl (stereo unspecified)	HCV inh inconclusive, HCMV inh -75, LASV entry inh 9.2µM, MARV entry inh inconclusive
Cc1ccc(NC(=S)NCCc2c[nH]c3ccccc23)cc1	HCV inh inconclusive
Cc1ccccc1COC(=O)c1cc([N+](=O)[O-])ccc1N1CCOCC1	HCV inh 13µM (no result: LASV entry inh, MARV entry inh)
COc1ccc2cc3cc(C(=O)N4CCN(c5ccccc5)CC4)oc3nc2c1	none
COc1ccc(C(=O)Nc2ccccc2C(=O)N(Cc2ccco2)C(C(N)=O)C(C)C)cc1 (stereo unspecified)	HCMV inh -76, LASV entry inh inconclusive, MARV entry inh inconclusive
